# High-throughput results deposited in PubChem by National Center for Advancing Translational Sciences (NCATS).
# Sampled rows, rich in hits. Any-hit rate of the full collection: about 19%.
# Cycloheximide cs = counter-screen hit for Shiga toxin inhibitors, cycloheximide | 300,000 tested, 12% active | cell reporter, cycloheximide protein synthesis inhibition counterscreen | max response, %; in the data active means max response mostly above about 13%, no sharp cut-off; inactive means mostly below about 14%; further: read at 38.3 µM for the half of the compounds with a filed dose; 0% is about no effect
# Pf growth 96h = inhibits malaria parasite growth, 96 h | P. falciparum luciferase reporter growth, 96 h | Potency, µM (highest dose often 28.7 µM), without a hit: top-dose activity change, negative = inhibition, usual class: inhibitors | 320,000 tested, 6.9% active | AID 504834; further: potency means the concentration at half of the fitted maximal effect; on the % scale 0 is the no-effect control and ±100 the full control effect
#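 Readout is luminescence from an integrated firefly luciferase in P. falciparum. Red cells, 2% hematocrit and 0.05% parasitemia final, were cultured with compound through two parasite generations (96 hours) at 37 C, 5% CO2.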
# SARS PLpro yeast = inhibitors of SARS-CoV papain-like protease in yeast; S. cerevisiae expressing SARS-CoV PLpro, growth rescue; Potency, µM (series often up to 32.9 µM), inactives show at the highest dose activity, positive = growth rescue, hits mostly activators; 330,000 tested, 0.19% active; calls by dose curve; further: potency means the concentration at half of the fitted maximal effect; 0% is about no effect; nearly all actives have a fitted effect of over 55% in size
# AMA1-RON2 inh = disrupts binding of P. falciparum AMA1 to RON2; AID 720542; 360,000 tested, 0.2% active; AlphaScreen AMA1-biotinylated RON2 peptide binding; Potency, µM (titrated, usually from 58.2 µM), for inactives: at the top dose activity change, negative = inhibition, actives largely listed as inhibitors;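 further: potency means the concentration at half of the fitted maximal effect; 0% = vehicle wells and -100% = peptide control; nearly all actives have a fitted effect of over 45% in size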
#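 AMA1 (3D7) with his tag at 25 nM final met compounds first, then biotinylated RON2 peptide at 25 nM; detection used donor plus acceptor beads, 10 µg/mL apiece, read by AlphaScreen after 30 min at room temperature.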
# Shiga toxin inh = inhibitors of Shiga toxin in Vero cells; AID 2315; inhibition, % at 38.7 µM; 290,000 tested, 9.2% active; Vero cells, Shiga toxin protein synthesis inhibition reporter; in the data active means inhibition mostly above about 28%, no sharp cut-off; inactive means mostly below about 43%; further: 0% is about no effect
# Pf growth 48h = P. falciparum growth inhibition at 48 hours (one generation); P. falciparum luciferase growth in erythrocytes, 48 h; Potency, µM (top dose mostly 28.7 µM), for inactives: at the highest dose activity change, negative = inhibition, hits mostly inhibitors; 310,000 tested, 5.9% active; AID 504832; further: potency means the concentration at half of the fitted maximal effect; on the % scale 0 is the no-effect control and ±100 the full control effect
#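 Read-out is firefly luciferase luminescence from an integrated reporter in P. falciparum, so falling signal marks reduced parasite growth. Infected erythrocytes were at 2% hematocrit and 0.1% parasitemia (final) in Albumax-supplemented RPMI 1640.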
# * marks the source's active call; other numbers are inactive results; i = inactive; ? = inconclusive; . = no result shown; + = active, no number; [ ] = dose if it differs, or a comment. Unless noted, the call rests on the fitted dose curve; in most records, active means well fitted curve in the direction sought with a large enough effect; inconclusive means small, poorly fitted or top-dose-only effect, or another doubt; inactive means no such curve, though single readings can be large; an effect the other way counts as inactive or inconclusive.
SMILES,Cycloheximide cs,Pf growth 96h,SARS PLpro yeast,AMA1-RON2 inh,Shiga toxin inh,Pf growth 48h
O=C(/C=C/c1ccc(O)cc1)c1ccc(NC2=C(N3CCCCC3)C(=O)c3ccccc3C2=O)cc1,59*,0.17µM*,-1%,-10%,160*,0.52µM*
C=CCn1c(=O)c(C(=O)Nc2ccccc2O)c(O)c2ccccc21,8,.,-5%,43%,17,7%
Oc1c(N=NC(=S)Nc2ccccc2F)c2ccccc2n1Cc1ccc(F)cc1,7,?,0%,17%,-3,2.1µM*
CCCOc1ccc2cc(-c3ccccn3)c(=O)oc2c1,39*,-34%,-33%,38%,-11,-53%
N=C1N(/N=C/c2ccccc2)C(=Nc2ccccc2)C(=S)N1c1ccccc1,42*,84%,26%,17%,+,?
CCOC(=O)N1CCN(c2cc3nccnc3cc2F)CC1,-2,.,-2%,-16%,-6,12%
NC(=O)COc1cccc2cccnc12,1,17%,4%,9%,-18,.
COc1ccc(CNC(=O)COC(=O)c2cc(C)oc2C)cc1,.,.,.,-7%,.,.
CC1C/C(=N/NC(=O)c2cccc(F)c2)c2ccc(O)cc2C1 (stereo not drawn),42*,?,-5%,15%,+,-18%
c1ccc(SCc2cc(-c3ccccc3)no2)cc1,39*,313%,0%,39%,82*,237%
O=C1CCC[C@@H]2[C@H]3CCC[N+]4([O-])CCC[C@@H](CN12)[C@@H]34 (stereo partly drawn),-2,?,1%,10%,2,-2%
COc1ccc(C2=CC(=O)C[C@H](c3ccc(Cl)cc3)C2)cc1,.,?,8%,6%,.,?
Cc1ccc(C(=O)Nc2cccc(C(=O)NCc3ccccc3)c2)cc1,15*,1%,11%,-7%,23,35%
O=C(CC1C(=O)NCCN1Cc1cccc(Oc2ccccc2)c1)NCCc1cnccn1 (stereo not drawn),4,?,0%,32%,29,-1%
CC(C)Oc1ccc(N2C(=O)c3ccccc3C2=O)cc1,18*,53%,14%,-3%,35,.
COc1ccc(OC)c(NC(=O)CCCc2ccccc2)c1,-1,-6%,-5%,0%,-3,4%
c1ccc(OCCOc2ncnc3sccc23)cc1,38*,5%,-4%,10%,69*,67%
COC(=O)c1ccc(C(=O)Nc2cc(Cl)ccc2Cl)cc1NC(=O)c1ccc(N(C)C)cc1,-3,.,-1%,-7%,15,21%
CCn1c(SCc2ccc(C(=O)Nc3nccs3)cc2)nnc1-c1ccc(NC(C)=O)cc1,8,13µM*,9%,-2%,-3,?
N#Cc1cc2c(N)c(C(=O)Nc3ccccc3)sc2nc1N,36*,44%,1%,.,90*,10%
CCOC(=O)C(C)n1nc(/C=C/c2ccccc2)ccc1=O (stereo not drawn),-1,?,2%,13%,-5,?
CCOC(=O)C1NN=C(C(=O)c2ccc(C)cc2)C1c1ccc(C)cc1 (stereo not drawn),-2,10µM*,-13%,-15%,10,?
COc1ccc(C(O)c2ncc(-c3cccc(F)c3)[nH]2)cc1F (stereo not drawn),.,.,.,-19%,.,.
COc1cc(OC)nc(NC(=O)COC(=O)C2CCCCC2)n1,-2,16%,?,0%,-4,13%
O=Cc1coc2ccc3ccccc3c2c1=O,-1,?,-26%,-1%,-1,?
SMILES,Cycloheximide cs,Pf growth 96h,SARS PLpro yeast,AMA1-RON2 inh,Shiga toxin inh,Pf growth 48h
COc1ccc(C(=O)Nc2cccc(/C=C/c3nc4ccccc4c(=O)[nH]3)c2)cc1,20*,72%,-3%,-1%,107*,38%
Cn1c(=O)c2c(nc3n2CC(O)CN3c2ccc(O)cc2)n(C)c1=O (stereo not drawn),0,-4%,3%,-3%,-1,-15%
Cc1c2c(nc3c(C(=O)NC4CC4)cnn13)CCCC2,35*,307%,-4%,9%,113*,34%
COCCOC(=O)C1=C(C)N(Cc2ccccc2)C(=O)NC1c1cccc(OC)c1OC (stereo not drawn),-5,1µM*,3%,-9%,-10,?
O=C(Nc1ncc2c(n1)CC(c1ccco1)CC2=O)c1ccccc1 (stereo not drawn),12,.,1%,-6%,47,84%
CC1(C)C(=O)OC(c2cccn2-c2cccc([N+](=O)[O-])c2)C2(CCCCC2)C1=O (stereo not drawn),-1,-25%,-87%,.,-6,13µM*
CCc1c(C)c(C#N)c2[nH]c3ccccc3n2c1=S,-2,?,-6%,27%,-5,-6%
S=C1NC(c2ccccc2)=CC(c2ccccc2)N1 (stereo not drawn),5,?,21%,29%,-7,10µM*
CCCCC(c1nnnn1CS(=O)(=O)c1ccc(C)cc1)N1CCN(c2ccccc2)CC1 (stereo not drawn),-2,.,-14%,-9%,-14,13µM*
NC(=O)C1(Nc2ccc(-c3ccc(Br)cc3)cc2)CCCC1,.,.,.,-9%,.,.
O=C(O)CCc1ccc(S(=O)(=O)Nc2ccccc2C(=O)NCCc2ccccc2)cc1,30*,169%,-6%,-6%,80*,135%
Cc1ccccc1OCCNC(=O)CNC(=O)c1ccccc1O,-2,.,1%,-6%,5,3%
O=c1c2sc3nc(N4CCOCC4)c4c(c3c2ncn1-c1ccccc1)CCCC4,-3,31%,2%,-23%,-18,?
CCOC(=O)CC1C(=O)NCCN1Cc1ccc(OC)c(OC)c1 (stereo not drawn),-1,10µM*,0%,1%,-4,0%
CC(C)CNC(=O)c1ccccc1NC(=O)CN(c1ccccc1)S(=O)(=O)N(C)C,0,-1%,0%,5%,-8,10µM*
CN(C(=O)Nc1ccc(C(C)(C)C)cc1)C1CCCCC1,12,-1%,0%,3%,22,11%
Cc1nnc(SCC(=O)N(C)c2ccccc2)n1-n1cccc1,.,-1%,2%,-1%,.,-3%
CCC(=O)NC(c1ccc(OC)c(OC)c1)c1cc(Cl)c2cccnc2c1O (stereo not drawn),7,54%,1%,5%,2,1µM*
Cn1c(SCc2ccc(C(=O)Nc3nccs3)cc2)nnc1-c1ccccc1,4,.,0%,0%,8,2.3µM*
COc1ccc(OC)c(NC(=O)Cc2coc3ccc4ccccc4c23)c1,-1,.,-5%,?,6,?
